# From PubChem BioAssay
# An excerpt weighted towards active compounds, which were near 15% of everything screened.
# SARS PLP yeast: SARS-CoV PLP inhibition in yeast | S. cerevisiae expressing SARS-CoV PLpro, growth rescue | Potency, µM (doses to about 32.9 µM), for inactives: at the top dose activity, positive = growth rescue, usual class: activators | 330,000 tested, 0.19% active; calls by dose curve; also: potency is read from the fitted curve at half-maximal effect; 0% is about no effect; nearly all actives have a fitted effect of over 55% in size
# Pf growth 48h: P. falciparum growth inhibition at 48 hours (one generation) | P. falciparum luciferase growth in erythrocytes, 48 h | Potency, µM (titrated, usually from 28.7 µM), for inactives: at the top dose activity change, negative = inhibition, most hits filed as inhibitors | 310,000 tested, 5.9% active | AID 504832; also: potency is read from the fitted curve at half-maximal effect; % is scaled to controls: 0 for no effect and ±100 for the full control effect
#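 Luciferase-expressing P. falciparum in infected erythrocytes (2% hematocrit, 0.1% parasitemia final) in RPMI 1640/0.5% Albumax were exposed to compound for 48 hours at 37 C, 5% CO2; growth read as luminescence.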
# Sm TGR block: blocks Schistosoma mansoni thioredoxin glutathione reductase. Q962Y6. AID 485364. purified TGR, DTNB reduction, TNB absorbance 405 nm. Potency, µM (highest dose often 114 µM), inactives show top-dose activity change, negative = inhibition, usual class: inhibitors. 360,000 tested, 3% active; also: potency is read from the fitted curve at half-maximal effect; % is scaled to controls: 0 for no effect and ±100 for the full control effect; nearly all actives have a fitted effect of over 60% in size
#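 TGR 20 nM + NADPH 100 uM (dispensed conc.), cpd preinc 15 min RT; start with NADPH (500 uM addition) then DTNB (15 mM addition). Kinetic TNB absorbance, 405 nm filter. Four-parameter Hill fit across titration.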
# HCMV antiviral: blocks human cytomegalovirus replication; activity change, negative = inhibition, % at 57.5 µM; 410,000 tested, 4.5% active; HFF cells, HCMV-luciferase reporter, 72 h; active compounds read low; in the data active = activity change below about -60%; inconclusive = no clear call, values can overlap the other calls; inactive = above about -39%; also: % is scaled to controls: 0 for no effect and ±100 for the full control effect
#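 After 16 h attachment at 37C, HFF cells received test compound and HCMV-luciferase (1 PFU/cell); reporter luminescence read 72 h later, data normalized against buffer-only and known inhibitor Salinomycin.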
# HCV inh: HCV inhibition. 340,000 tested, 3.4% active. Huh7.5.1 HCVcc-Cre infection, luciferase reporter, 44 h. AID 651820. Potency, µM (highest dose often 41.8 µM), for inactives: at the top dose activity change, negative = inhibition, most hits filed as inhibitors; also: potency is read from the fitted curve at half-maximal effect; % is scaled to controls: 0 for no effect and ±100 for the full control effect
#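 Cells (1,000/well) were plated 4 h before compound, then infected with HCVcc-Cre virus (~0.5 moi). After 44 h further culture, infection was read as luciferase luminescence following a 15 min substrate incubation at room temperature.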
# Pf growth 96h: P. falciparum growth inhibition at 96 hour, primary screen for plastid delayed-death inhibitors. P. falciparum luciferase reporter growth, 96 h. Potency, µM (highest dose often 28.7 µM), inactives show top-dose activity change, negative = inhibition, actives largely listed as inhibitors. 320,000 tested, 6.9% active. AID 504834; also: potency is read from the fitted curve at half-maximal effect; % is scaled to controls: 0 for no effect and ±100 for the full control effect
#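 Two parasite generations (96 h, 37 C, 5% CO2) of compound exposure in infected erythrocytes (0.05% parasitemia, 2% hematocrit). Luciferase-reporter P. falciparum; decreased luminescence indicates inhibited growth, aimed at apicoplast-acting delayed death.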
# An asterisk follows results filed as active; ? = inconclusive; . = no result shown. Unless noted, calls follow the shape of the dose curve; as a rule, active = well fitted curve in the direction sought with a large enough effect; inconclusive = small, poorly fitted or top-dose-only effect, or another doubt; inactive = no such curve, though single readings can be large; an effect the other way counts as inactive or inconclusive.
SMILES,SARS PLP yeast,Pf growth 48h,Sm TGR block,HCMV antiviral,HCV inh,Pf growth 96h
Cc1ccc(CNC(=O)CC2(CC3=NS(=O)(=O)c4ccccc4N3)CCCC2)cc1,15%,?,-1%,-8,11µM*,12µM*
CC(C)C(Nc1ncnc2c1oc1ccccc12)C(=O)O (stereo unspecified),0%,23%,9%,48,28%,4.7µM*
Cc1cc(C)nc(SCC(=O)c2ccc(C)c(C)c2)n1,-2%,0%,12%,-10,-2%,9.3µM*
COC(=O)c1sccc1NC(=O)/C=C/c1ccc(Cl)cc1,-1%,120%,?,225,5%,13µM*
CN1c2ccccc2C(C)(C)C12C=Nc1c(cc(N3CCOCC3)c3ccccc13)O2 (stereo unspecified),-14%,?,-1%,-74*,6%,?
Cc1noc(C)c1C(=O)OC(C)C(=O)c1ccc(C(C)(C)C)cc1 (stereo unspecified),.,.,.,27,.,.
Cc1cc(NC(=O)CSc2cn(C)c3ccccc23)no1,-10%,.,-10%,9,-25%,?
Cc1ccc(S(=O)(=O)N2C[C@]3(O)C[C@@H]4C(=O)N(c5ccccc5)C(=O)[C@@H]4C[C@]3(OC(=O)Nc3cccs3)C2)cc1,.,.,.,13,.,.
Cc1cc(O)c(C(c2ccccc2Cl)N2CCCCC2)c(=O)n1Cc1ccco1 (stereo unspecified),.,.,4.5µM*,4,.,.
COc1ccccc1N1CCN(C2CCCN(C(=O)CN3CCCC3=O)C2)CC1 (stereo unspecified),0%,1%,4%,15,.,?
CCOC(=O)C1(Cc2cccc(F)c2)CCN(Cc2ccc(COC)o2)CC1,0%,-11%,?,-38,?,-10%
S=C(Sc1ccc(Cl)cc1)Sc1ccc(Cl)cc1,-15%,6.6µM*,2µM*,.,.,?
CCCc1cc(=O)[nH]c(SCC(=O)Nc2ccc(N3CCCCC3)cc2)n1,-18%,.,.,-14,13%,.
COc1ccc(-c2nn(C)c3sc(C(=O)NCc4ccco4)cc23)cc1OC,4%,0%,-11%,13,?,0%
CC(=O)C1=C(c2ccccc2)N(C(C)=O)n2c(nnc2C2CCCCC2)S1,.,.,5%,-95*,.,.
CCCCCNC(=O)C(C1CC1)n1c(=O)c(-c2ccccc2)nc2ccccc21 (stereo unspecified),.,.,.,-69*,.,.
Cc1ccc(C)c(N2CCN(S(=O)(=O)c3ccc(F)c(C(=O)Nc4ccc(Cl)cc4Cl)c3)CC2)c1,.,.,-11%,-22,.,.
Cc1ccc(-c2nc3cnccn3c2Nc2c(C)cccc2C)o1,-38%,.,14µM*,-26,?,4%
C#Cc1ccc([C@@H]2C=C(C(=O)NCc3ccccc3)O[C@H](OCCCCO)C2)cc1,.,.,.,-13,2%,.
CSc1nnc(-c2cc3c(s2)-c2ccccc2CC3)o1,-6%,80%,-5%,176,2.5µM*,85%
COc1ccccc1CNC(=O)C1CCN(S(=O)(=O)c2ccc3[nH]c(=O)ccc3c2)CC1,.,.,43%,27,.,.
Cc1nc(-c2ccc(NC(=O)c3ccco3)cc2)cs1,-7%,-17%,4%,-84*,-22%,?
CCOc1ccccc1OC(=O)CN1C(=O)c2ccccc2C1=O,1%,7%,6%,-15,12%,-22%
CC(NS(=O)(=O)c1cc2c3c(c1)CCC(=O)N3CCC2)c1ccccc1 (stereo unspecified),-2%,2%,2%,-21,0%,53%
